In all, about 13,000 compounds went through this assay and about 3,200 (25%) showed an effect of 50% or more. This is one part of the list.
What follows are compounds tested on P. falciparum stage V gametocytes. Settings: 48 h, 5 µM; inhibitor.
Parameters: BacTiter-Glo ATP luminescence viability of purified stage V gametocytes in 384-well plates, per cent inhibition versus DMSO
In the case of `O=C(Nc1ccc2c(c1)CCN2C1CCN(Cc2ccc(C(F)(F)F)cc2F)C1)c1ccco1` (stereo not shown) [TCMDC-135070], the “% Inhibition” value is reported as -51.15%. In the case of `CCCCCCn1c(Sc2ccc(C#N)c([N+](=O)[O-])c2)nnc1-c1cccc(Cl)c1` [TCMDC-135594], the “% Inhibition” value is reported as 24.59%. In the case of `COc1cc(Cc2cnc(N)nc2N)cc(OCCCCC2SC(=O)NC2=O)c1Br` (stereo not drawn) [TCMDC-137240], the “% Inhibition” value is reported as 11.21%. With `CCCCC(CC)C(=O)C(NC(=O)[C@H](CSC(c1ccccc1)(c1ccccc1)c1ccccc1)NC(=O)OC(C)(C)C)C(=O)OC` (stereo partly shown) [TCMDC-138083] the “% Inhibition” value was 0.3187%. With `Nc1nc(N)c2c(CCc3ccc4ccccc4c3)cccc2n1` [TCMDC-141975] the “% Inhibition” value was -16.21%. In the case of `CCOC(=O)c1ccc(CC(C)NCC(O)c2cccc(C(F)(F)F)c2)cc1` (stereo not drawn) [TCMDC-131491], the “% Inhibition” value is reported as 8.983%. `COc1cc2nc(N(C)C3CCN(Cc4ccccc4)CC3)nc(N)c2cc1OC` [TCMDC-131894] was tested, and the “% Inhibition” value was 19.02%. With `CC(=O)N(Cc1ccccc1-c1cccc(CNCCc2ccccc2)c1)C1CCN(Cc2ccccc2)CC1` [TCMDC-140524] the “% Inhibition” value was 45.75%. With `Cc1ccc2nc3c(cc(C(=O)NCc4ccccc4)c(=N)n3CCCn3ccnc3)c(=O)n2c1` [TCMDC-124377] the “% Inhibition” value was 6.883%. In the case of `CCN(CC)CCCNc1nccc(N2CCc3ncnc(Nc4ccc(OCc5cccc(F)c5)c(Cl)c4)c3C2)n1` [TCMDC-135406], the “% Inhibition” value is reported as 102.3%. For `COc1ccc(CON2C(N)=NC(N)=NC2(C)C)cc1OC` [TCMDC-131587], the “% Inhibition” value was 8.467%. `COc1ccc(Cn2c(Nc3cccc(C(F)(F)F)c3)nc3ccc(C(=O)NCCN4CCCC4)cc32)cc1Cl` [TCMDC-138531] was tested, and the “% Inhibition” value was -30.77%. `COc1ccc(CCn2c(=N)c(C(=O)NCc3cccnc3)cc3c(=O)n4ccccc4nc32)cc1` [TCMDC-124471] was tested, and the “% Inhibition” value was 25.4%. With `Cc1cc(N2CCN(CC3CCN(C)CC3)CC2)nc(Nc2ccc(Br)cc2)n1` [TCMDC-137016] the “% Inhibition” value was 54.5%. In the case of `COc1ccc(C(=O)CCc2ccc(O)cc2)cc1` [TCMDC-124290], the “% Inhibition” value is reported as -50.17%. In the case of `Cc1cc(O)c2c3c1C(=O)C=C1C3c3c(c(O)cc(O)c3C(=O)C1(C)C)C2=O` (stereo not shown) [TCMDC-132049], the “% Inhibition” value is reported as 13.87%. `CCCCCCCN(Cc1ccc(OC(C)(C)C(=O)OCC)cc1)C(=O)Nc1ccc(Cl)cc1OCC` [TCMDC-131919] was tested, and the “% Inhibition” value was 74.71%. For `COc1ccc(Cl)c(CC2c3cc(O)c(Cl)cc3CCN2C)c1` (stereo not drawn) [TCMDC-137168], the “% Inhibition” value was -67.78%. With `CCc1cn2c3c(cc(C(=O)N[C@@H](Cc4ccccc4)[C@H](O)CN[C@@H](C)CC)cc13)N(C)S(=O)(=O)CC2` [TCMDC-135801] the “% Inhibition” value was 46.03%. For `O=C(Nc1cccc(F)c1)N1CCC(CN2CCOC(c3ccccc3)(c3ccccc3)C2)CC1` [TCMDC-136345], the “% Inhibition” value was 66.91%. In the case of `O=C(Nc1ccc(-c2ccccc2)cc1)Nc1cccc(OCCN2CCCC2)c1` [TCMDC-139541], the “% Inhibition” value is reported as -48.88%. `Cc1cc(N[C@@H](Cc2ccccc2)C(=O)NCCOc2ccccc2)nc(NCCc2cccs2)n1` [TCMDC-134813] was tested, and the “% Inhibition” value was 64.23%. `CCCCNC(=O)[C@@H](NC(=O)c1ccc(O)c(-c2ccc(Cl)c(Cl)c2)c1)C(C)C` [TCMDC-140839] was tested, and the “% Inhibition” value was 36.3%. In the case of `COc1ccc(-c2cccc(NC(=O)c3ccc(Cl)cc3)c2)cc1CNC(C)C` [TCMDC-132603], the “% Inhibition” value is reported as 87.48%. In the case of `CC(C)(C)c1ccc(CNC(=O)/C=C/c2ccc(-c3nc4ccc(C(C)(C)C)cc4[nH]3)cc2)cc1` [TCMDC-140459], the “% Inhibition” value is reported as 15.07%. For `O=c1ccc2ccc(F)c3c2n1CC3CN1CCC(NCc2cccc(-c3cccs3)c2)CC1` (stereo not shown) [TCMDC-134415], the “% Inhibition” value was 19.28%. With `OC(CNCc1ccccc1OCc1ccccc1)c1cccc(I)c1` (stereo not drawn) [TCMDC-140522] the “% Inhibition” value was 41.43%. With `CCNc1cc(C)nc(Nc2ccc(C)cc2)n1` [TCMDC-134007] the “% Inhibition” value was 5.581%. `CSc1nc2nc(C)c(Cc3cccc(C(F)(F)F)c3)c(C)n2n1` [TCMDC-123763] was tested, and the “% Inhibition” value was -63.49%. With `O=C(NC1CCC(N2CCC(Cc3ccc(F)cc3)CC2)CC1)c1cc2ccccc2[nH]1` (stereo not shown) [TCMDC-132894] the “% Inhibition” value was 45.26%. In the case of `O=C(Nc1ccccc1Cl)c1cc2ccccc2cc1O` [TCMDC-123494], the “% Inhibition” value is reported as 9.579%. In the case of `CS(=O)(=O)NCCCNCc1ccc(-c2ccc(-c3nc4cc(C(F)(F)F)ccc4[nH]3)s2)cc1.O=C(O)C(F)(F)F` [TCMDC-133076], the “% Inhibition” value is reported as -24.74%. In the case of `CN1CCN(c2ccnc3ccc(NC(=O)Nc4c(Cl)cccc4Cl)cc23)CC1` [TCMDC-139352], the “% Inhibition” value is reported as -27.77%. In the case of `Nc1c(Cl)cc(C(O)CNCCCCCOCCCc2ccc(O)c3ncccc23)cc1Cl` (stereo not shown) [TCMDC-132088], the “% Inhibition” value is reported as 115.2%. In the case of `COc1ccc2c(NN=Cc3cccnc3)cc(C)nc2c1` [TCMDC-142037], the “% Inhibition” value is reported as 80.26%. For `CC[C@H]1CN2CC[C@@H]1C[C@H]2[C@H](O)c1cc(-c2ccc(Cl)c(Cl)c2)nc2ccc(O)cc12` [TCMDC-141362], the “% Inhibition” value was 95.45%. For `CN(Cc1cccc(O)c1)C1CCN(c2cc(NC(=O)c3ccc(F)cc3)ccn2)CC1` [TCMDC-134965], the “% Inhibition” value was -26.89%.
